From PubChem BioAssay (NCI)
About 79,000 compounds went through this panel and 15% of them were active in at least one assay; those are over-represented in the sample as a whole. Unmarked numbers belong to inactive results. The source made the active and inactive calls. No stated cut-off is given here; in the data, active means growth inhibition above about 70%; inactive means the rest.

Tests used:
[1] = NCI Yeast Anticancer Drug Screen. Data for the rad50 strain (AID 155);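 further: 0% = growth of vehicle-only cultures of the same strain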; conditions: S. cerevisiae rad50 strain growth inhibition, hits give high values
Outline: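 Inhibition values express reduced yeast growth in compound-treated cultures relative to vehicle-treated controls.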

[2] = NCI Yeast Anticancer Drug Screen. Data for the mec2-1 strain (AID 157); conditions: S. cerevisiae mec2-1 strain, hits give high values
Outline: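 Readout is yeast growth inhibition, normalised to vehicle-treated controls, in the mec2-1 strain exposed to compound.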

[3] = NCI Yeast Anticancer Drug Screen. Data for the sgs1 mgt1 strain (AID 161);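 further: 0% = growth of cultures given vehicle only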; conditions: S. cerevisiae sgs1 mgt1 strain, hits give high values
Outline: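 This yeast growth screen uses a strain with defined DNA-repair lesions; compound-treated growth is compared with vehicle-treated growth.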

[4] = NCI Yeast Anticancer Drug Screen. Data for the cln2 rad14 strain (AID 165);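 further: 0% = growth equal to vehicle treated cultures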; conditions: S. cerevisiae cln2 rad14 strain, hits give high values
Outline: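 Relative to vehicle controls, growth inhibition of compound-treated cln2 rad14 yeast was recorded.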

[5] = NCI Yeast Anticancer Drug Screen. Data for the bub3 strain (AID 167); conditions: S. cerevisiae bub3 mutant strain, hits give high values
Outline: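 Steps: expose the mutant yeast strain to compound; grow alongside vehicle-treated cultures; measure growth; express inhibition against the vehicle cultures.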

[6] = NCI Yeast Anticancer Drug Screen. Data for the mlh1 rad18 strain (AID 175); conditions: S. cerevisiae mlh1 rad18 strain growth inhibition, hits give high values
Outline: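 Test agents were incubated with a yeast strain of defined genotype (DNA damage repair defect). Inhibition of growth was derived by comparison with vehicle-exposed cultures.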

[7] = at 5.0 µM (retest, dose inferred, filed as 0.5)
[8] = at 50.0 µM (retest, dose inferred, filed as 5.0)

Compound | growth inhibition [1, 7] | growth inhibition [1, 8] | growth inhibition ([1]; at 50.0 µM) | growth inhibition [2, 7] | growth inhibition [2, 8] | growth inhibition ([2]; at 50.0 µM) | growth inhibition [3, 7] | growth inhibition [3, 8] | growth inhibition ([3]; at 50.0 µM) | growth inhibition [4, 7] | growth inhibition [4, 8] | growth inhibition ([4]; at 50.0 µM) | growth inhibition [5, 7] | growth inhibition [5, 8] | growth inhibition ([5]; at 50.0 µM) | growth inhibition [6, 7] | growth inhibition [6, 8] | growth inhibition ([6]; at 50.0 µM)
COc1ccccc1C1SC(c2ccccc2)(c2ccccc2)OC1=O (stereo not given) | -2% | -9% | 84.6% (active) | -2% | -4% | 50.1% | 12% | -2% | 80.2% (active) | -2% | -7% | 84.8% (active) | -1% | 16% | 85.9% (active) | 0% | -6% | 80.9% (active)
CC(C(=O)O)c1c(-c2ccccc2)ccc2ccccc12 (stereo not given) | 37% | 3% | 38.9% | 22% | 4% | 51.1% | 2% | 32% | 51.5% | -8% | 12% | 52.1% | 6% | 14% | 38.9% | 5% | 24% | 63.6%
CC(=O)c1csc2c1C(=O)c1scc(C(C)=O)c1C2=O | 26% | 48% | 48.5% | 27% | 49% | 30.9% | 24% | 43% | 90.3% (active) | 14% | 36% | 88.6% (active) | 37% | 47% | 90.3% (active) | 32% | 49% | 87% (active)
O=C1c2ccccc2NC(=O)C2C1C(c1ccccc1)CC2(O)c1ccccc1 (stereo not given) | 7% | 87% (active) | 62.5% | 7% | 88% (active) | 73.8% (active) | 16% | 70% (active) | 72% (active) | -14% | 51% | 68% | -27% | 75% (active) | 69.5% | 21% | 86% (active) | 32.5%
CN(C)CC/C(=N\Nc1ccc(Cl)cc1)c1ccccc1 | 98% (active) | 99% (active) | 99.2% (active) | 100% (active) | 99% (active) | 98.8% (active) | 100% (active) | 99% (active) | 99% (active) | 96% (active) | 99% (active) | 95.9% (active) | 98% (active) | 99% (active) | 99.6% (active) | 99% (active) | 99% (active) | 98.7% (active)
CCN(CC)CCOC(=O)CCN1CC2CCC(CC2)C1 | 14% | 15% | -35.6% | 13% | 7% | -22.1% | 17% | 4% | -23.9% | 23% | 3% | 9.4% | 0% | -4% | -32.8% | 18% | 10% | -21.4%
Cc1ccc(O)c(C(c2cccc(C(c3cc(C)ccc3O)c3cc(C)ccc3O)c2)c2cc(C)ccc2O)c1 | 66% | 94% (active) | 95.5% (active) | 54% | 97% (active) | 95.4% (active) | 31% | 97% (active) | 95% (active) | 66% | 96% (active) | 91.6% (active) | 72% (active) | 96% (active) | 95.7% (active) | 78% (active) | 96% (active) | 95.8% (active)
CN(CC(=O)O)c1ncc2c(n1)-c1ccccc1OC2 | 17% | 13% | 48.6% | 8% | 12% | 57.1% | 6% | 17% | -21% | 14% | 18% | -23.5% | 12% | 15% | -28.1% | 14% | 10% | -55.2%
CN(C)CCC1(C2=CCCC2)CC/C(=C\c2ccccc2Cl)C1=O (stereo not given) | -1% | 60% | 69.3% | -18% | 28% | 22.6% | 0% | 62% | 42.4% | -10% | 51% | 73% (active) | 19% | 76% (active) | 36.5% | 4% | 92% (active) | 87.8% (active)
CCCCCCCCCCCCCCOC(=O)C(N)Cc1ccc(O)cc1 (stereo not given) | 7% | 97% (active) | 98.6% (active) | 1% | 98% (active) | 99.2% (active) | 4% | 98% (active) | 97.9% (active) | 1% | 94% (active) | 95.1% (active) | 3% | 98% (active) | 98.5% (active) | 7% | 97% (active) | 98.8% (active)
